In PubChem BioAssay AID781 (Emory University Molecular Libraries Screening Center, 2007):
The whole screen tested about 220,000 compounds, of which about 1,600 (0.73%) were called active. This is one part of a sample in which actives are shown more often than they occur. A number with no mark means an inactive call.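 The calls were made as follows: active = inhibition above about 70% (limit read from the data); inactive = the rest.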

These compounds were tested against 14-3-3 protein zeta/delta (Bos taurus) (UniProt P63103) (assay: inhibitors of 14-3-3 zeta/Bad binding, primary screen, biochemical, TR-FRET, bovine 14-3-3 zeta (AID 781;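 also: 0% = full 14-3-3 plus peptide FRET controls and 100% = background without 14-3-3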)). Details: TR-FRET 14-3-3zeta/Dy647-pBad peptide displacement, 1 h; at 21.7 µM; hits give high values.
Sequence of 14-3-3 protein zeta/delta (Bos taurus) (P63103 whole entry, looked up): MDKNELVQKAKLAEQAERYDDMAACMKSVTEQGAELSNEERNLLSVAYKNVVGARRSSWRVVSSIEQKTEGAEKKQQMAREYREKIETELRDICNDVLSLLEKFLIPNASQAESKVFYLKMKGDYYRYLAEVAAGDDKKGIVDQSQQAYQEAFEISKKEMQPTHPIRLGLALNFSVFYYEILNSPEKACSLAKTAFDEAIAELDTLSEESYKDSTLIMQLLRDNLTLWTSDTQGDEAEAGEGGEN

SMILES	inhibition
COC(=O)c1c(C)oc(C)c1S(=O)(=O)Nc1ccc(C(C)C)cc1	3.11%
CS(=O)(=O)c1ccc2nc(NC(=O)CN3CCCCCC3)sc2c1	66.8%
CCOC(=O)N1CCN(C(=O)Cn2cnc3ccccc3c2=O)CC1	-7.01%
Cc1nn(CC2CC2)c(=O)n1N(C)c1ncc(C(F)(F)F)cc1Cl	-11.7%
COc1ccc(-c2c(C(C)=O)c(C)nc3sc4c(=O)n(-c5ccc(C)cc5)nnc4c23)cc1	81.2% (active)
COc1ccc(C(c2nnnn2Cc2cccs2)N2CCN(c3ccccc3)CC2)cc1OC (configuration not stated)	-7.19%
CCOc1ccc(C(=O)N(Cc2ccc(N(C)C)cc2)C2CCS(=O)(=O)C2)cc1 (configuration not stated)	-6.02%
O=C(NNC(=S)NC1CC2CCC1C2)c1ccc(Cl)cc1 (configuration not stated)	-16.9%
Cc1ccc(S(=O)(=O)/N=S(\C)C(C)C)cc1 (configuration not stated)	1.1%
COCCCNC(=S)N(Cc1ccccc1)Cc1ccc(F)cc1	-1.09%
COc1ccc(N2CCN(Cc3ccc(Br)s3)CC2)cc1	79.9% (active)
O=C(NCC(c1cccs1)N1CCOCC1)c1cc(-c2ccccn2)nc2ccccc12 (configuration not stated)	1.32%
NC(N)=N/N=C/c1ccc(OCc2ccc(Cl)cc2Cl)cc1	98.2% [fluorescence artefact?] (active)
Cc1cc([N+](=O)[O-])nn1CCCC(=O)Nc1cccnc1Cl	-8.44%
COc1cc(OC)c(OC)cc1/C=N/Nc1ncnc2c1[nH]c1ccc(C)cc12	94.3% (active)
COc1cc(/C=N/N=C(\N)c2nonc2N)cc(OC)c1OC	-22.2%
C/C(N)=C(/C#N)C(=O)COC(=O)c1cc(-c2ccccc2)nc2ccc(Br)cc12	-9.11%
FC(F)(F)c1nc(-c2ccccc2)ncc1-c1nnnn1-c1ccccc1	13.7%
COc1ccccc1N1CCN(Cc2ccc(OC)c3ccccc23)CC1	37.2%
CCCCCCNS(=O)(=O)c1ccccc1Br	-7.16%
Cc1ccc(-c2nc(SCC(=O)Nc3ccccc3OC(F)F)c3c(C)c(C(=O)O)sc3n2)cc1	80.4% (active)
O=C1COc2ccc(C(=O)COC(=O)C3CC(O)CN3S(=O)(=O)c3ccc(Cl)cc3)cc2N1 (configuration not stated)	0.1%
CN(CC(O)COc1ccc(S(=O)(=O)N2CCOCC2)cc1Cl)C1CCCCC1 (configuration not stated)	-11.1%
CCc1ccc(S(=O)(=O)NCC(O)COc2ccc(OC)cc2)cc1 (configuration not stated)	-1.31%
CC1CCC2(CC1)NC(=O)N(Cc1nnc(-c3cccs3)o1)C2=O (configuration not stated)	21.6%
Nc1nc(SCC(=O)N2CCN(S(=O)(=O)c3ccc(Cl)cc3)CC2)n[nH]1	-16.8%
CN1CCN(C(CNS(=O)(=O)c2cccs2)c2cccnc2)CC1 (configuration not stated)	-2.11%
